Test results as given in PubChem BioAssay.
Results filed as inconclusive are left out. Active and inactive are the calls of the source.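 How the source made its calls, unless noted: active means growth inhibition above a set limit, 3 SD over mean compound inhibition, in both replicates (cut at about 43% in these data); inconclusive means above the limit in only one replicate; inactive means at or below the limit in both replicates.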

Columns and labels:
[1] = Her2 expression decrease, cell viability multiplex – SKBR3 breast tumor cells, AlphaScreen, ATP viability, primary screen (AID 461;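 active means Her2 level under about 52% in both replicate screens, with viability over 70% of control, limit read from the data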;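 on Her2 level: lower value means less Her2 protein in the cells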;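 on viability: percent of carrier control wells set as 100% viability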); settings: SKBR3 Her2 protein level, 18-24 h, measured here: SKBR3 viability, ATP luminescence, at 10 µM
[2] = target: Receptor tyrosine-protein kinase erbB-2 (Homo sapiens) (UniProt P04626); assay: as above; settings: 18-24 h, at 10 µM, stronger effect = lower value
Chain of Receptor tyrosine-protein kinase erbB-2 (Homo sapiens) (P04626 whole entry, looked up): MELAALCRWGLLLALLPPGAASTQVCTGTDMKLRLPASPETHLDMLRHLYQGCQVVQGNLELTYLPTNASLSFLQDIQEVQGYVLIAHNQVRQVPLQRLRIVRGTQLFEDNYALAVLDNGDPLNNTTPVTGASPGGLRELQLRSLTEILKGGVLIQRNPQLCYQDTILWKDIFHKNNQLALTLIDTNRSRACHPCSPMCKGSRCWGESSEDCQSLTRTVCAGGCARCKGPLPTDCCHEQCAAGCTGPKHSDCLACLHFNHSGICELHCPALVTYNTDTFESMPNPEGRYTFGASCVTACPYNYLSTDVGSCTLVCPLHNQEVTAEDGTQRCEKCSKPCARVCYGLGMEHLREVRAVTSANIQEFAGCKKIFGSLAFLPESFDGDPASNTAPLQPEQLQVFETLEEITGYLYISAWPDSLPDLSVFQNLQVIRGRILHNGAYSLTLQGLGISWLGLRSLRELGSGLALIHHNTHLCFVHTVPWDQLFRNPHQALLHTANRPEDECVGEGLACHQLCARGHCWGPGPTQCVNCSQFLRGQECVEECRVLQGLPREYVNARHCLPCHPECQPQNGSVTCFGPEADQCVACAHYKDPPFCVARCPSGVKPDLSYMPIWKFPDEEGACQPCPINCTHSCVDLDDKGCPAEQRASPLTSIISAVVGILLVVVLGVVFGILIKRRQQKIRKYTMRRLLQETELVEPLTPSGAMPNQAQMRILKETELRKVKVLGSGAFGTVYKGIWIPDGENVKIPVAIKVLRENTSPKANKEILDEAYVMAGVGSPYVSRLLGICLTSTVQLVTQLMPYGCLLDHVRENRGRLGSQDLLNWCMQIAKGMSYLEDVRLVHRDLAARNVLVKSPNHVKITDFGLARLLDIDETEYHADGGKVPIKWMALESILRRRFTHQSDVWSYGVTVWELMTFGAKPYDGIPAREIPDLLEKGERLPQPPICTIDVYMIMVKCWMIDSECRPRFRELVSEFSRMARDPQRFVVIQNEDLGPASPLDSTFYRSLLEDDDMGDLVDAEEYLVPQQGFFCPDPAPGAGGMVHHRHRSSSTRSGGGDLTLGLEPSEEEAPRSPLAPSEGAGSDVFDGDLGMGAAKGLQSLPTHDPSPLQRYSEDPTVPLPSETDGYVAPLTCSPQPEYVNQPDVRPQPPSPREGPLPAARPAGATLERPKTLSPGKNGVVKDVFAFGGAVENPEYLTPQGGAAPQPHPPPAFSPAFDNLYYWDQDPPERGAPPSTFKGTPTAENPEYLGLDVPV

[3] = reduced viability of SK-BR-3 breast cancer cells – cell-based, 24 h, human, pilot screen (AID 572;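 active means viability at or below 10% of carrier control in both of two separate runs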;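 further: compound exposure lasted between 18 and 24 h rather than exactly 24 h; 100% = carrier-treated control wells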); settings: SK-BR-3 viability, CellTiter-Glo luminescence, at 10 µM, stronger effect = lower value
[4] = HUVEC growth inhibition – cell-based, human, primary screen (AID 575;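 active means viability at or below 30% in both replicate assays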;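 further: 100% = median of untreated cell wells with 0.1% DMSO on each plate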); settings: HUVEC proliferation, CellTiter-Glo luminescence, 72 h; at 10 µM; stronger effect = lower value
[5] = H69AR cell proliferation blockers – human, duplicate replicates, primary screen (AID 580;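 active means viability at or under a set limit in both replicates, limit being median viability minus 3 SD, cut at about 48% in these data, passing the limit was not always enough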;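 further: 100% = mean luminescence of untreated wells and 0% = no signal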); settings: H69AR lung tumor cells viability, ATP luminescence, 72 h; at 10 µM; stronger effect = lower value
[6] = MRP1 drug-resistance reversers in H69AR cells – cell-based, doxorubicin co-treatment, pilot screen (AID 601;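 active means viability loss from added drug above about 55%, and viability with drug at most 40%, in both replicates, limit read from the data, passing the limit was not always enough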); settings: CellTiter-Glo, 72 h, at 10 µM; for differential viability (reversal): stronger effect = higher value
[7] = yeast transport mutant growth inhibition pilot in 384-well plates, post-Golgi transport modulator project (AID 636; in the data active means inhibition above about 31%); settings: absorbance 615 nm, about 18 h, stronger effect = higher value
[8] = growth suppression of yeast trafficking mutant, preliminary HTS, modulators of trafficking downstream of Golgi apparatus project, 1536-format plate, OD 615 nm (AID 637; in the data active means inhibition above about 30%); settings: yeast transport mutant growth, absorbance 615 nm, 18 h; stronger effect = higher value
[9] = S. cerevisiae growth inhibition in permissive medium (OD615), pilot counter-assay for S. cerevisiae lifespan shortening project, permissive growth control (AID 705;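 active means growth inhibition above 25% in both replicates, a cutoff set 3 SD above the mean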); settings: OD615, 24 h, at 10 µM, stronger effect = higher value
[10] = S. cerevisiae growth inhibition in restrictive medium, OD615, pilot screen, restrictive growth control, yeast lifespan reduction project (AID 706); settings: OD615, 48 h, at 10 µM, stronger effect = higher value;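 further: modified DeaD lifespan yeast strain shifted to restrictive glucose medium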
[11] = doxorubicin toxicity protection in MRP-1 cells – H69AR cells, CellTiter-Glo, duplicate, MRP-1 activator project, pilot screen (AID 807;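 active means viability increase at or above a cutoff of the median across tested compounds plus 3 SD, cut at about 8.5% in these data, passing the limit was not always enough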;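 further: compound pretreatment 18-22 h then 72 h combined with doxorubicin; 0% = doxorubicin alone and 100% = vehicle without doxorubicin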); settings: H69AR viability with doxorubicin, CellTiter-Glo luminescence; at 10 µM; stronger effect = higher value
[12] = RAM pathway blockade in budding yeast – dse1pr::URA3 reporter, 5-FOA selection, pilot screen (AID 869;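 active means inhibition over a set limit, the all-compound mean plus 3 SD, in both replicate runs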;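 further: 0% = DMSO wells with no growth and 100% = 10 µM 1-NA-PP1 with full growth; RAM network block rescues cells from 5-FOA so hits raise OD615 growth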); settings: S. cerevisiae dse1pr::URA3 5-FOA growth, OD615, 2 d; at 10 µM; stronger effect = higher value; strain carries analog-sensitive mutant Cbk1 kinase
[13] = RAM signaling pathway blockade in yeast – S. cerevisiae, Pdr1DBD-CYC8 efflux-inhibited sensitized strain, primary screen (AID 1298;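 active means RAM network inhibition above 8.4% in each of two replicates, 3 SD over the compound average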;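 further: 0% = DMSO untreated cells without growth and 100% = 10 µM 1-NA-PP1 full growth; higher means more yeast growth rescued from 5-FOA killing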); settings: S. cerevisiae cbk1-as DSE1-URA3 strain, 5-FOA growth OD615, 2 d; at 50 µM; stronger effect = higher value
[14] = viability of HCT116 without oncogenic beta-catenin – human colon tumor cells, pilot screen (AID 823;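 active means cell viability at or below a set limit in both duplicate runs, the limit being the all-compound median minus 4 SD, cut at about 23% in these data, passing the limit was not always enough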;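 further: 0% = wells killed by 20 µM Hyamine and 100% = untreated DMSO cell wells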); settings: HCT116 beta-catenin knockout viability, CellTiter-Glo, 60 h; at 10 µM; stronger effect = lower value
[15] = viability of PTEN-null HCT116 cells – cell-based, HCT116 clonal line, CellTiter-Glo, pilot screen (AID 824;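 active means viability at or below 27.92% in each of two runs, the all-compound median minus 4 SD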;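 further: 0% = 20 µM Hyamine control and 100% = vehicle cell control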); settings: HCT116 PTEN-deleted viability, 60 h, at 10 µM, stronger effect = lower value
[16] = H69AR cells + 2 uM doxorubicin, measured here: viability with 2 uM doxorubicin, stronger effect = lower value
[17] = H69AR cells, compound alone cytotoxicity

CCN(CC)c1ccc2cc(-c3nc4ccccc4[nH]3)c(=O)oc2c1
3.43%: viability [6, 17]
inactive: Her2 level [2] 101% | viability [3] 88% | differential viability (reversal) ([6]; H69AR cells + 2 uM doxorubicin) -0.345% | inhibition [7] 0.13% | inhibition [8] -6.39% | growth inhibition [9] -3.73% | growth inhibition [10] -16.3% | viability increase [11] -7.61% | inhibition [12] -1.12% | RAM network inhibition [13] 0.92%
active: viability [4] 20.9% | viability [5] 3.43%
3.78%: viability [6, 16]
88%: viability [1]

Cc1ccc(C)c(N2CCN(C(=O)c3cc4ccccn4n3)CC2)c1
inactive: Her2 level [2] 85% | viability [3] 91% | viability [4] 90.1% | viability [5] 99.8% | inhibition [7] -4.74% | inhibition [8] 8.33% | growth inhibition [9] -8.86% | growth inhibition [10] 0.2% | viability increase [11] -2.11% | viability [14] 91.7% | viability [15] 92.5% | inhibition [12] 0.805% | RAM network inhibition [13] 10.8%
91%: viability [1]

CCOc1ccc(-c2nnc3sc(-c4c(OC)cccc4OC)nn23)cc1
inactive: Her2 level [2] 84% | viability [3] 126% | viability [4] 86.5% | viability [5] 86.2% | differential viability (reversal) ([6]; H69AR cells + 2 uM doxorubicin) 1.34% | inhibition [7] -5.87% | inhibition [8] 10.5% | growth inhibition [9] -0.61% | growth inhibition [10] 8.15% | viability increase [11] -5.89% | viability [15] 71.3% | inhibition [12] 2.04% | RAM network inhibition [13] 4.81%
84.8%: viability [6, 16]
86.2%: viability [6, 17]
126%: viability [1]

COc1ccc(-c2nnc3sc(C(C)N4C(=O)c5ccccc5C4=O)nn23)cc1 (stereo not drawn)
101%: viability [6, 16]
90.9%: viability [6, 17]
inactive: Her2 level [2] 111% | viability [3] 84% | viability [4] 96.8% | viability [5] 90.9% | differential viability (reversal) ([6]; H69AR cells + 2 uM doxorubicin) -9.99% | inhibition [7] 2.13% | inhibition [8] -2.67% | viability increase [11] -2.35% | viability [14] 101% | viability [15] 96.5% | inhibition [12] 1.46% | RAM network inhibition [13] -1.51%
84%: viability [1]
active: growth inhibition [10] 53.1%

CC1CCN(Cc2ccc(NC(=O)C3CCN(c4nnc(-n5cccc5)s4)CC3)cc2)CC1
86.5%: viability [1]
active: viability [4] 4.64%
78.5%: viability [6, 17]
79.5%: viability [6, 16]
inactive: Her2 level [2] 90.5% | viability [3] 86.5% | viability [5] 78.5% | differential viability (reversal) ([6]; H69AR cells + 2 uM doxorubicin) -1.01% | inhibition [7] -4.27% | inhibition [8] 1.33% | growth inhibition [9] 3.76% | growth inhibition [10] 2.38% | viability increase [11] -2.95% | inhibition [12] 0.695% | RAM network inhibition [13] 4.34%

CC(C)CCSc1nc2c(c(=O)[nH]c(=O)n2C)n1CCCc1ccccc1
50%: viability [6, 17]
inactive: Her2 level [2] 71% | viability [3] 87.5% | viability [4] 46.7% | differential viability (reversal) ([6]; H69AR cells + 2 uM doxorubicin) -8.95% | inhibition [7] -3.73% | inhibition [8] 4.17% | growth inhibition [9] -11.8% | growth inhibition [10] -9.37% | viability increase [11] -4.55% | viability [14] 68.8% | viability [15] 59.1% | inhibition [12] 3.84% | RAM network inhibition [13] 9.02%
87.5%: viability [1]
58.9%: viability [6, 16]

Oc1cccc(C=NCc2ccccc2)c1O
78%: viability [1]
51%: viability [6, 17]
active: growth inhibition [9] 83.7% | growth inhibition [10] 97.5%
77%: viability [6, 16]
inactive: Her2 level [2] 82.5% | viability [3] 78% | viability [4] 67.3% | differential viability (reversal) ([6]; H69AR cells + 2 uM doxorubicin) -26% | inhibition [7] -0.39% | inhibition [8] -0.5% | viability increase [11] -3.97% | viability [14] 71% | viability [15] 72.2% | inhibition [12] -0.21% | RAM network inhibition [13] -1.18%

CCN1CCN(c2ncnc3c2cnn3-c2ccc(C)cc2C)CC1
85.5%: viability [1]
inactive: Her2 level [2] 96% | viability [3] 85.5% | viability [4] 99.8% | viability [5] 73.7% | inhibition [7] -6.4% | inhibition [8] 7.7% | growth inhibition [9] -5.99% | growth inhibition [10] -11% | viability increase [11] -6.88% | viability [14] 85.1% | viability [15] 81.6% | inhibition [12] 0.395% | RAM network inhibition [13] 0.63%

Clc1ss/c(=N\c2ccccn2)c1Cl
76.6%: viability [6, 17]
inactive: Her2 level [2] 77% | viability [3] 100% | viability [4] 77.8% | viability [5] 76.6% | differential viability (reversal) ([6]; H69AR cells + 2 uM doxorubicin) 4.38% | inhibition [7] -9.18% | inhibition [8] 2.06% | growth inhibition [9] 3.12% | growth inhibition [10] 19.3% | viability increase [11] -5.42% | viability [15] 96.8% | inhibition [12] 1.77% | RAM network inhibition [13] 3.89%
72.3%: viability [6, 16]
100%: viability [1]

O=C(Cn1ncc2c1-c1ccccc1OC2)N1CCc2ccccc21
inactive: Her2 level [2] 100% | viability [3] 83.5% | viability [4] 96.2% | viability [5] 84.3% | differential viability (reversal) ([6]; H69AR cells + 2 uM doxorubicin) -0.91% | inhibition [7] 0.51% | inhibition [8] -5.33% | growth inhibition [10] -6.7% | viability increase [11] -0.77% | viability [14] 93.4% | viability [15] 88.4% | inhibition [12] -0.23% | RAM network inhibition [13] 6.41%
84.3%: viability [6, 17]
85.2%: viability [6, 16]
83.5%: viability [1]

COCCn1c(SCC(=O)N2CCc3ccccc32)nc2c(c1=O)SC(C)C2 (stereo not drawn)
77%: viability [1]
inactive: Her2 level [2] 104% | viability [3] 77% | viability [4] 67.8% | viability [5] 78.8% | inhibition [7] -3.87% | inhibition [8] -2% | growth inhibition [9] 6.33% | growth inhibition [10] 13.2% | viability increase [11] -2.72% | viability [14] 94.1% | viability [15] 94.3% | inhibition [12] 0.465% | RAM network inhibition [13] 6.03%
